Screening data: PubChem, National Center for Advancing Translational Sciences (NCATS)
p53ts 32C tox = kills p53ts cells at the permissive temperature; 130,000 compounds, 0.93% hits; AID 924; H1299-p53A138V at 32C, ATP luminescence viability, 24 h; Potency, µM (series often up to 46.1 µM), hits mostly cytotoxic; further: nearly all actives have a fitted effect of over 55% in size
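Cells: H1299 p53ts (A138V), 600/well, pre-incubated 16–30 h at 37C. Cpd up to 46 uM, 24 h, 32C. Readout: ATPlite luminescence, 20 min RT. Normalization: DMSO vs tamoxifen 100 uM. AC50 by Hill equation.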
12-hLO inh = inhibitors of human 12-lipoxygenase (ALOX12). 150,000 compounds, 0.12% hits. P18054. Potency, µM (series often up to 57.1 µM), actives largely listed as inhibitors. purified 12-hLO, xylenol orange hydroperoxide absorbance; further: nearly all actives have a fitted effect of over 55% in size
Target sequence (P18054 whole entry, looked up): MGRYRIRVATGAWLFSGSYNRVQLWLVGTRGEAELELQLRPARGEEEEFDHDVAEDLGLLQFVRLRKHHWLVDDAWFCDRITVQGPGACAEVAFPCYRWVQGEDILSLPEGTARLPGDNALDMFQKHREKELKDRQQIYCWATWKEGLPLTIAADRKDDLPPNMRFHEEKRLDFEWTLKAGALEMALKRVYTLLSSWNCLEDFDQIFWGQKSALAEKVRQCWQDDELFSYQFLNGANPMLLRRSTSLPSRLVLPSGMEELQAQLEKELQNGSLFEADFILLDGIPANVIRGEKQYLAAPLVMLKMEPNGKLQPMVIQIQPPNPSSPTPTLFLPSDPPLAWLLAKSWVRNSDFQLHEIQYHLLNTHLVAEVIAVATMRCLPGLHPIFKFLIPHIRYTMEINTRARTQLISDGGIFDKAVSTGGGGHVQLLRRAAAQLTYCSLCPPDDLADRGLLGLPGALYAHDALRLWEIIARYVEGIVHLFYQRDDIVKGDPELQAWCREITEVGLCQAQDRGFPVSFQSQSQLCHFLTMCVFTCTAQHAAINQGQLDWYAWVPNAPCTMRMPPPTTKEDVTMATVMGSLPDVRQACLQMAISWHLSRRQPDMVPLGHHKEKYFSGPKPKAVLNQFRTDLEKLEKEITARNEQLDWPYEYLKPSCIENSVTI
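Lipoxygenase turnover measured by absorbance at 573 and 405 nm after Fe-XO development. Human 12hLO 150 nM, arachidonate 40 uM, pH 7.0 Hepes buffer with detergent; 15 min compound preincubation, 30 min reaction.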
HPGD block = HPGD (human) dehydrogenase inhibition; Potency, µM, hits mostly inhibitors; purified HPGD, NADH fluorescence kinetic, PGE2 substrate; P15428; 150,000 compounds, 4.3% hits; AID 894; active means well fitted inhibition curve with a large enough effect, not every such curve was filed as active; inconclusive means small, poorly fitted or top-dose-only effect, or another doubt; inactive means no such curve, though single readings can be large or run the other way
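20 nM HPGD preincubated 15 min at room temperature with compound in 50 mM Tris-HCl pH 8, 0.01% Tween 20. Started with 1 mM NAD+ and 30 uM prostaglandin E2; NADH fluorescence (360/450 nm) read 5 times over 30-s intervals, last minus first.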
p53ts 39C tox = cytotoxicity in p53ts cells at nonpermissive temperature; H1299-p53A138V viability at 39C, ATP luminescence, 24 h; Potency, µM (doses to about 46.1 µM), most hits filed as cytotoxic; 130,000 compounds, 1.5% hits; further: nearly all actives have a fitted effect of over 55% in size
Numbers stand for hits; . = inactive; ? = inconclusive; / = not tested or not shown; [ ] = remark or other dose. Compounds with a hit are over-represented: about 4.4% of the library has one in this group of screens. Unless noted, the call rests on the fitted dose curve; in most records, active means well fitted curve in the direction sought with a large enough effect; inconclusive means small, poorly fitted or top-dose-only effect, or another doubt; inactive means no such curve, though single readings can be large; an effect the other way counts as inactive or inconclusive.

SMILES	p53ts 32C tox	12-hLO inh	HPGD block	p53ts 39C tox
COCCNC(=O)CC(c1ccccc1)c1ccccc1	/	.	14µM	/
O=c1cc(O)n(-c2ccc(F)cc2)c(=S)[nH]1	/	.	28.2µM	/
O=C(c1ccccc1Cl)N1CCNCC1	/	.	.	/
CSc1nnc(-c2ccccc2)o1	.	.	?	.
CC/C=C1/OC(=O)c2ccccc21	.[1.84 µM]	.	.	.
COc1cc(C(=O)Nc2ccc3oc(-c4ccccc4)nc3c2)cc(OC)c1OC	?	/	/	13µM
CC1=C(/C=C/C(C)=C/C=C/C(C)=C/C(=O)Nc2ccc(O)cc2)C(C)(C)CCC1	?	.	.	16µM
O=c1c(C(c2ccc(O)cc2)c2c(O)nc3n(c2=O)CCCS3)c(O)nc2n1CCCS2	/	.	?	/
CC(C)c1ccc(Nc2c(-c3ccccc3O)nc3cnccn23)cc1	?	/	/	5.01µM
COc1ccc(CNC(=O)C(=O)NCC(c2cccs2)S(=O)(=O)c2ccc(C)cc2)cc1 (stereo not drawn)	.	/	/	.
CC(C)(C)c1ccc(S(=O)(=O)/C=C\C#N)cc1	15.8µM	.	2.82µM	20µM
Cc1ccc(N2CCN(C(=O)NCc3noc4ccccc34)CC2C)cc1 (stereo not drawn)	.	/	/	.
COc1ccc(O)c(C2=Nc3ccccc3N=C(c3cccs3)C2)c1	/	.	.	/
N#CC1=C(S)N(c2ccccc2)C(c2cccs2)NC1=O (stereo not drawn)	/	.	32µM	/
O=C(c1ccc(CNS(=O)(=O)c2cccc(C(F)(F)F)c2)cc1)N1CCOCC1	.	.	14µM	.
COc1ccc(-c2noc(-c3ccc(NC4CCCC4)c([N+](=O)[O-])c3)n2)cc1OC	.	/	/	.
CCc1cc2c(Sc3nc4ccccc4s3)ncnc2s1	/	.	25µM	/
CCOC(=O)c1ccc(NC(=O)c2cc(=O)c3ccc(C)c(C)c3o2)cc1	?	/	/	20µM
COC(=O)NC(c1cccc(C)c1)[C@]1(C(C)=O)CCOC1=O (stereo partly drawn)	.[9.22 µM]	/	/	.[9.22 µM]
Cc1c(C(=O)N2CCCCCC2)oc2ccccc12	.	.	16µM	.
CCOc1ccc(CNC(=O)CCCn2c(=O)c3cccn3c3ccccc32)cc1	.	/	/	.
O=C(CSc1nnc(SCC(=O)c2ccco2)s1)c1ccco1	.	.	31.6µM	.
O=[N+]([O-])c1ccc(NNC(=S)Nc2ccc(F)cc2)cc1	.	?	22.4µM	.
CN(C)c1ccc(N/C=C/C(=O)c2ccccc2)cc1	5µM	.	.	13µM
O=c1[nH]n2c(=O)c3c([nH]c2c1N=Nc1cccc(Cl)c1)CCC3	/	.	7.1µM	/
SMILES	p53ts 32C tox	12-hLO inh	HPGD block	p53ts 39C tox
COc1ccccc1-c1nnc(Nc2nc3c(OC)cccc3s2)o1	.	.	?	?
O=S(=O)(NCCCCCCc1ccccc1)c1cccc2c(Cl)cccc12	.	.	.	.
CC(C)c1nc2sc3c(=O)[nH]c(=S)[nH]c3c2c2c1CCC2	/	.	16µM	/
COc1ccccc1-c1cc(C(F)(F)F)nc(S(=O)(=O)CCCC(=O)NC(C)C)n1	?	.	?	?
CC1CCN(C(=O)c2ccc3c(c2)OCCO3)CC1	.	.	0.398µM	.
CCOc1ccc(C(=O)Nc2cc(-c3ccccc3)no2)cc1	.	/	/	.
Fc1ccccc1-n1[nH]nnc1=S	/	.	25µM	/
CCn1c(SCC(=O)Nc2ccccc2OC)nc2ccccc2c1=O	/	.	.	/
O=C(CCS(=O)(=O)c1cc(Br)cc2c1N(C(=O)C1CC1)CC2)N1CCN(c2ccc(F)cc2)CC1	.	/	/	.
COc1cc(NC(=O)C2CCN(S(=O)(=O)c3c(C)noc3/C=C/c3c(C)cc(C)cc3C)CC2)cc(OC)c1	.	/	/	?
COc1cccc(CSc2nnc(CSc3nc4nc(C)cc(C)n4n3)s2)c1	/	.	16µM	/
O=C(NCc1ccccc1)c1noc2c1CCCC2	.	.	.	.
FC(F)(F)c1ccccc1-c1nc(NCc2cccs2)c2ccccc2n1	.	/	/	.
COc1ccc(-c2c(C)c3ccc(O)c(CN4CCCC(C)C4)c3oc2=O)cc1OC (stereo not drawn)	.	/	/	.
Fc1ccc(Cc2cn3cc(-c4ccc(F)cc4)nc3s2)cc1	?	/	/	7.9µM
Fc1ccc(-c2cn3cc(Cc4ccccc4Cl)sc3n2)cc1	7.9µM	/	/	5µM
CCN(CC)C(=O)c1sc2[nH]c(=S)n(-c3ccccc3)c(=O)c2c1C	/	.	28µM	/
CN(C)CCN(Cc1ccccc1)S(=O)(=O)c1cccc2cccnc12	.	/	/	.
COC(=O)c1cc(=O)n(CCc2ccc(OC)cc2)c(=Nc2ccc(F)c(Cl)c2)s1	/	.	.	/
CCOc1ccccc1NC(=O)N(C)CCc1c(C)nn(CC)c1C	.	/	/	.
CCn1c(=O)c([N+](=O)[O-])c(NCCc2ccccc2)c2ccccc21	/	.	16µM	/
O=C(C1CC(c2ccc(F)cc2)=NO1)N1CCc2ccccc2C1 (stereo not drawn)	.	.	20µM	.
CCOc1ccc(C(=O)OCc2cc(=O)n3cc(C)sc3n2)cc1	.	/	/	.
Cc1c2cnn(-c3ccccc3)c(=O)c2c(C)n1CC(=O)Nc1ccccc1Br	.	/	/	.
Cc1nn(-c2ccccc2)c2c1C(c1ccccc1)C(C#N)=C(N)O2 (stereo not drawn)	.	.	32µM	.
SMILES	p53ts 32C tox	12-hLO inh	HPGD block	p53ts 39C tox
O=C(O)CCn1nnc(-c2cccs2)n1	.	.	.	.
O=C(O)c1ccc(CSc2nc3ccc(N4C(=O)C5C6C=CC(C6)C5C4=O)cc3s2)cc1 (stereo not drawn)	/	.	15.8µM	/
CC(C)Cc1cc(C(=O)Nc2cc(Cl)ccc2Cl)no1	.	.	14µM	.
O=[N+]([O-])c1cc(C(F)(F)F)ccc1Sc1ccc2ccccc2n1	/	.	16µM	/
CCCc1cc(C(=O)Nc2cc(Br)ccc2O)no1	.	.	?	.
Oc1ccc(-c2nc(=S)[nH][nH]2)cc1	.	?	?	.
Cc1ccc(-c2nnc(NCc3ccccc3)c3ccccc23)cc1	/	.	3.2µM	.
COc1ccc(-c2nn3c(=O)cc(CN4CCN(C(=O)c5ccc(C(C)(C)C)cc5)CC4)nc3s2)cc1	.	/	/	.
S=c1nc(-c2ccccc2Br)[nH][nH]1	.	.	13µM	.
CCOC(=O)Cn1c(=O)n(CC2CCCO2)c2nc(-c3ccc(OC)cc3OC)nc(C(N)=O)c21 (stereo not drawn)	.	/	/	.
Cc1cccc2c1-c1sc(C(=O)NCCCN3CCN(c4cccc(Cl)c4)CC3)cc1CO2	.	/	/	13µM
CC(O)/C=C/c1ccc2ccccc2n1 (stereo not drawn)	25µM	.	.	?
CC(OC(=O)/C=C/c1ccco1)C(=O)Nc1cccc([N+](=O)[O-])c1 (stereo not drawn)	/	.	?	.
